This is part of a sample that, as a whole, favours compounds with a hit. Of some 83,000 tested, about 20% had one in any assay.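 Single-concentration screen, 48 h exposure, 96-well plates. Endpoint: percent growth. Below 10 = active.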 Values without a mark were called inactive. Activity calls are given as the source filed them.
Tested on: SR leukemia
Assay: NCI-60 one-dose screen, 48 h (100 = growth as untreated, 0 = no growth, -100 = all killed)
Conditions: 10 µM unless noted

**Q.** O=C(Cn1c2ccccc2c2ccncc21)N/N=C/c1c[nH]c2ccccc12 was tested. Which growth did it give?
**A.** 40.6%

**Q.** With CC1(C)CC(=O)C2=C(C1)OC1=C(C(=O)CC(C)(C)C1)C2c1ccc(OCc2cn(-c3ccc(F)cc3F)nn2)cc1 as the molecule, how does the growth read?
**A.** 58.6%

**Q.** For c1ccc2c(c1)Oc1cccnc1-n1nccc1-2, which growth is on record?
**A.** 94.2%

**Q.** For NC(=NCCCOc1ccc(F)cc1)Nc1ccc(Cl)c(Cl)c1, which growth is on record?
**A.** 52.1%

**Q.** For O=C1OC(N(Cc2ccc(Cl)cc2)c2ccccc2)c2ccccc21 (stereo unspecified), which growth is on record?
**A.** 97.8%

**Q.** How did the growth turn out when O=C(Nc1cccc([N+](=O)[O-])c1)Nc1cccc([N+](=O)[O-])c1 was run?
**A.** 38.2%

**Q.** Which growth does the source give for CCOc1ccc(-n2c(-c3cc(OC)c(OC)c(OC)c3)nnc2-c2ccc(OC)cc2N)cc1 here?
**A.** 19.3%

**Q.** How did the growth turn out when CC(=O)CC/C=C(\C)[C@H](O)[C@H](C)C(=O)O[C@H]1C[C@H](C)C=C2C=C[C@@]3(C)O[C@@H](O)CC(=O)[C@]3(C)[C@H]21 was run?
**A.** 0.335% (active)

**Q.** For Cc1cccc[n+]1CCC[n+]1ccccc1C, which growth is on record?
**A.** 96.2%

**Q.** C#CC(=O)/C=C/CCCCCCC#CC(=O)CCC(=O)C#CCCCCCC/C=C/C(=O)C#C was tested. Which growth did it give?
**A.** -34.8% (active)

**Q.** How did the growth turn out when COc1ccc2c(c1)OC(N)=C(C#N)C2c1ccc(F)cc1 (stereo unspecified) was run?
**A.** 18.1%

**Q.** Which growth does the source give for CC1=C2C(=C[C@@](C)(CO)[C@@H]2OC(=O)N(C)CCN(C)C(=O)OC(C)(C)C)C(=O)[C@](C)(O)C12CC2 here?
**A.** 50.6%

**Q.** For COc1ccc2c(-c3ccc(F)cc3)c(C#N)c(=NC(C)=O)oc2c1, which growth is on record?
**A.** 13.7%

**Q.** How did the growth turn out when CC(C)(C)OC(=O)NCc1cccc(N=C=S)c1 was run?
**A.** -4.27% (active)

**Q.** How did the growth turn out when CN(C)CCS(=O)(=O)Nc1cc(-c2ccc3ncnc(Nc4ccc(F)c(Cl)c4)c3c2)cnc1Cl was run?
**A.** -29.1% (active)

**Q.** With C=C1C(=O)O[C@H]2[C@H]1CC/C(COC(=O)c1ccc(Cl)nc1)=C\CC[C@@]1(C)O[C@@H]21 as the molecule, how does the growth read?
**A.** -13.2% (active)

**Q.** For C=CC(=O)NC(=O)Nc1ccccc1Cl, which growth is on record?
**A.** 39.8%

**Q.** With Nc1nc(-c2cc3c(cc2Cl)NC(=O)/C3=C/c2ccc(Cl)cc2)cs1 as the molecule, how does the growth read?
**A.** 13.8%

**Q.** How did the growth turn out when COc1cc2ncn3c(=O)c4c5c(sc4nc3c2cc1OC)CCCCC5 was run?
**A.** 97.9%

**Q.** With CCn1cc(C(=O)O)c(=O)c2cc(F)c(N3CCN(CC(=O)Nc4ccc(C(C)=O)cc4)CC3)cc21 as the molecule, how does the growth read?
**A.** 91.9%

**Q.** For CCNC(=O)Oc1ccc(/C(=C(/CC)Cc2ccccc2)c2ccc(OCCN3CCOCC3)cc2)cc1, which growth is on record?
**A.** 29.2%

**Q.** With CCCCCCCCCCCCCCCCNc1ccccc1 as the molecule, how does the growth read?
**A.** 75.1%

**Q.** How did the growth turn out when CC(/C=C/C=C(\C)[C@H](O)[C@H](C)C(=O)O[C@H]1C[C@H](C)C=C2C=C[C@@]3(C)O[C@@H](O)CC(=O)[C@]3(C)[C@H]21)=C\C=C\C(=O)O was run?
**A.** 1.43% (active)

**Q.** COc1ccc2c(c1)OC(N(C(C)=O)C(C)=O)=C(C#N)C2c1ccc(F)cc1 (stereo unspecified) was tested. Which growth did it give?
**A.** 12.4%

**Q.** For N#Cc1c(N)nc(Cl)c(C#N)c1C(=O)c1ccccc1, which growth is on record?
**A.** -17.6% (active)

**Q.** With CCCCCCCC(=O)SCC/C=C/[C@@H]1CC(=O)NCc2nc(cs2)C2=N[C@@](C)(CS2)C(=O)N[C@@H](C(C)C)C(=O)N1 as the molecule, how does the growth read?
**A.** 6.51% (active)

**Q.** Which growth does the source give for COC(=O)c1ccc2c(c1)Oc1ccc(Cl)cc1-c1cc(C)nn1-2 here?
**A.** 69.9%

**Q.** For Nc1n[nH]c2cccc(C#Cc3cccc(NC(=O)c4cccc(C(F)(F)F)c4)c3)c12, which growth is on record?
**A.** 27.2%

**Q.** With Cc1ccc(NC(=O)CN2CCOCC2)cc1Cl as the molecule, how does the growth read?
**A.** 82.3%

**Q.** With C=C1C(=O)O[C@H]2[C@H]1CC/C(COC(=O)c1ccc(C#N)cc1)=C\CC[C@@]1(C)O[C@@H]21 as the molecule, how does the growth read?
**A.** -10% (active)

**Q.** C=CC(C)(O)CCC1C(=C)CCC2C(C)(C)CCCC12C (stereo unspecified) was tested. Which growth did it give?
**A.** 90.2%

**Q.** How did the growth turn out when CCOC(=O)c1noc2c1CCc1cn(Cc3cc(OC)cc(OC)c3)cc1-2 was run?
**A.** 91.1%

**Q.** How did the growth turn out when Nc1nc(Nc2ccc(OCc3cccc(F)c3)cc2)c2c(n1)[nH]c1ccc(O)cc12 was run?
**A.** -48.3% (active)

**Q.** Which growth does the source give for C#C[C@@]1(O)[C@@H](CO)O[C@@H](n2cc(Br)c3c(Cl)ccnc32)[C@@H]1O here?
**A.** 22.4%

**Q.** For C=C1C(=O)O[C@H]2[C@H]1CC/C(CNC(=O)/C1=C/CC[C@@]3(C)O[C@H]3[C@H]3OC(=O)C(=C)[C@@H]3CC1)=C\CC[C@@]1(C)O[C@@H]21, which growth is on record?
**A.** 92.4%

**Q.** With COc1ccc(N)c(S)c1 as the molecule, how does the growth read?
**A.** 103%

**Q.** How did the growth turn out when C=CC(=O)Nc1cccc(Nc2nc(Nc3ccc(OCCOC(F)F)cc3)ncc2F)c1 was run?
**A.** 10.5%

**Q.** With O=C(c1ccccc1)[C@H]1[C@@H]2CCCN2[C@]2(C(=O)Nc3ccc(F)cc32)[C@]12C(=O)Nc1ccccc12 as the molecule, how does the growth read?
**A.** 85.2%

Tested on: RPMI-8226 leukemia
Assay: as above
Conditions: 10 µM unless noted

**Q.** O=C(Cn1c2ccccc2c2ccncc21)N/N=C/c1c[nH]c2ccccc12 was tested. Which growth did it give?
**A.** -27.7% (active)

**Q.** Which growth does the source give for CC1(C)CC(=O)C2=C(C1)OC1=C(C(=O)CC(C)(C)C1)C2c1ccc(OCc2cn(-c3ccc(F)cc3F)nn2)cc1 here?
**A.** 92.7%

**Q.** For c1ccc2c(c1)Oc1cccnc1-n1nccc1-2, which growth is on record?
**A.** 96.9%

**Q.** For NC(=NCCCOc1ccc(F)cc1)Nc1ccc(Cl)c(Cl)c1, which growth is on record?
**A.** 39.1%

**Q.** How did the growth turn out when O=C1OC(N(Cc2ccc(Cl)cc2)c2ccccc2)c2ccccc21 (stereo unspecified) was run?
**A.** 97.2%

**Q.** Which growth does the source give for O=C(Nc1cccc([N+](=O)[O-])c1)Nc1cccc([N+](=O)[O-])c1 here?
**A.** 12.4%

**Q.** Which growth does the source give for CCOc1ccc(-n2c(-c3cc(OC)c(OC)c(OC)c3)nnc2-c2ccc(OC)cc2N)cc1 here?
**A.** 82.6%

**Q.** How did the growth turn out when CC(=O)CC/C=C(\C)[C@H](O)[C@H](C)C(=O)O[C@H]1C[C@H](C)C=C2C=C[C@@]3(C)O[C@@H](O)CC(=O)[C@]3(C)[C@H]21 was run?
**A.** -18.5% (active)

**Q.** For Cc1cccc[n+]1CCC[n+]1ccccc1C, which growth is on record?
**A.** 98.8%

**Q.** C#CC(=O)/C=C/CCCCCCC#CC(=O)CCC(=O)C#CCCCCCC/C=C/C(=O)C#C was tested. Which growth did it give?
**A.** -31.6% (active)

**Q.** COc1ccc2c(c1)OC(N)=C(C#N)C2c1ccc(F)cc1 (stereo unspecified) was tested. Which growth did it give?
**A.** 6.87% (active)

**Q.** With CC1=C2C(=C[C@@](C)(CO)[C@@H]2OC(=O)N(C)CCN(C)C(=O)OC(C)(C)C)C(=O)[C@](C)(O)C12CC2 as the molecule, how does the growth read?
**A.** 48%

**Q.** With COc1ccc2c(-c3ccc(F)cc3)c(C#N)c(=NC(C)=O)oc2c1 as the molecule, how does the growth read?
**A.** 12.3%

**Q.** CC(C)(C)OC(=O)NCc1cccc(N=C=S)c1 was tested. Which growth did it give?
**A.** -38.9% (active)

**Q.** Which growth does the source give for CN(C)CCS(=O)(=O)Nc1cc(-c2ccc3ncnc(Nc4ccc(F)c(Cl)c4)c3c2)cnc1Cl here?
**A.** -39.9% (active)

**Q.** With C=C1C(=O)O[C@H]2[C@H]1CC/C(COC(=O)c1ccc(Cl)nc1)=C\CC[C@@]1(C)O[C@@H]21 as the molecule, how does the growth read?
**A.** -30% (active)

**Q.** C=CC(=O)NC(=O)Nc1ccccc1Cl was tested. Which growth did it give?
**A.** 21.4%

**Q.** Which growth does the source give for Nc1nc(-c2cc3c(cc2Cl)NC(=O)/C3=C/c2ccc(Cl)cc2)cs1 here?
**A.** 31.9%

**Q.** Which growth does the source give for COc1cc2ncn3c(=O)c4c5c(sc4nc3c2cc1OC)CCCCC5 here?
**A.** 103%

**Q.** Which growth does the source give for CCn1cc(C(=O)O)c(=O)c2cc(F)c(N3CCN(CC(=O)Nc4ccc(C(C)=O)cc4)CC3)cc21 here?
**A.** 106%

**Q.** How did the growth turn out when CCNC(=O)Oc1ccc(/C(=C(/CC)Cc2ccccc2)c2ccc(OCCN3CCOCC3)cc2)cc1 was run?
**A.** 16%

**Q.** CCCCCCCCCCCCCCCCNc1ccccc1 was tested. Which growth did it give?
**A.** 52.5%

**Q.** Which growth does the source give for CC(/C=C/C=C(\C)[C@H](O)[C@H](C)C(=O)O[C@H]1C[C@H](C)C=C2C=C[C@@]3(C)O[C@@H](O)CC(=O)[C@]3(C)[C@H]21)=C\C=C\C(=O)O here?
**A.** 27.6%

**Q.** How did the growth turn out when COc1ccc2c(c1)OC(N(C(C)=O)C(C)=O)=C(C#N)C2c1ccc(F)cc1 (stereo unspecified) was run?
**A.** 3.13% (active)

**Q.** For N#Cc1c(N)nc(Cl)c(C#N)c1C(=O)c1ccccc1, which growth is on record?
**A.** -17.6% (active)

**Q.** Which growth does the source give for CCCCCCCC(=O)SCC/C=C/[C@@H]1CC(=O)NCc2nc(cs2)C2=N[C@@](C)(CS2)C(=O)N[C@@H](C(C)C)C(=O)N1 here?
**A.** -6.34% (active)

**Q.** COC(=O)c1ccc2c(c1)Oc1ccc(Cl)cc1-c1cc(C)nn1-2 was tested. Which growth did it give?
**A.** 74.9%

**Q.** How did the growth turn out when Nc1n[nH]c2cccc(C#Cc3cccc(NC(=O)c4cccc(C(F)(F)F)c4)c3)c12 was run?
**A.** 29.3%

**Q.** Which growth does the source give for Cc1ccc(NC(=O)CN2CCOCC2)cc1Cl here?
**A.** 93.3%

**Q.** For C=C1C(=O)O[C@H]2[C@H]1CC/C(COC(=O)c1ccc(C#N)cc1)=C\CC[C@@]1(C)O[C@@H]21, which growth is on record?
**A.** -35.8% (active)

**Q.** With C=CC(C)(O)CCC1C(=C)CCC2C(C)(C)CCCC12C (stereo unspecified) as the molecule, how does the growth read?
**A.** 102%

**Q.** With CCOC(=O)c1noc2c1CCc1cn(Cc3cc(OC)cc(OC)c3)cc1-2 as the molecule, how does the growth read?
**A.** 99.9%

**Q.** How did the growth turn out when Nc1nc(Nc2ccc(OCc3cccc(F)c3)cc2)c2c(n1)[nH]c1ccc(O)cc12 was run?
**A.** -37.5% (active)

**Q.** Which growth does the source give for C#C[C@@]1(O)[C@@H](CO)O[C@@H](n2cc(Br)c3c(Cl)ccnc32)[C@@H]1O here?
**A.** 0.227% (active)

**Q.** Which growth does the source give for C=C1C(=O)O[C@H]2[C@H]1CC/C(CNC(=O)/C1=C/CC[C@@]3(C)O[C@H]3[C@H]3OC(=O)C(=C)[C@@H]3CC1)=C\CC[C@@]1(C)O[C@@H]21 here?
**A.** 78.8%

**Q.** How did the growth turn out when COc1ccc(N)c(S)c1 was run?
**A.** 95.9%

**Q.** C=CC(=O)Nc1cccc(Nc2nc(Nc3ccc(OCCOC(F)F)cc3)ncc2F)c1 was tested. Which growth did it give?
**A.** 42.1%

**Q.** With O=C(c1ccccc1)[C@H]1[C@@H]2CCCN2[C@]2(C(=O)Nc3ccc(F)cc32)[C@]12C(=O)Nc1ccccc12 as the molecule, how does the growth read?
**A.** 71.2%
